Measured values: PubChem BioAssay AID1159580 (chemical genetic matrix, 2015)
Values joined by “and” are separate entries in the source; they are usually repeats but may differ in a detail not shown here. Equal entries are not always repeated. The campaign covered roughly 5,500 compounds. About 2,000 (36%) were called active. Another 18% or so got no clear call; they are omitted. No stated cut-off is given here; in the data, active means normalized growth mostly below about 0.91 (no sharp cut-off); inconclusive means no clear call, values can overlap the other calls; inactive means mostly above about 0.92. The list shows a part of the results.

Assay: chemical genetic growth profiling, strain panel (AID 1159580);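 further: tested at 20 µM; growth read once vehicle control cultures reached saturation at 30 °C; 1 = growth at the plate median or of vehicle wells; lower values mean less growth of the strain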
Details: S. cerevisiae deletion strains, growth OD
[1] = locus YBR229C, strain ROT2, active compounds read low
[2] = locus YDL101C, strain DUN1, active compounds read low
[3] = locus YEL061C, strain CIN8, active compounds read low
[4] = locus YGR078C, strain PAC10, active compounds read low
[5] = locus YHR030C, strain SLT2, active compounds read low
[6] = locus YHR079C, strain IRE1, active compounds read low
[7] = locus YJL095W, strain BCK1, active compounds read low
[8] = locus YJR043C, strain POL32, active compounds read low
[9] = locus YJR066W, strain TOR1, active compounds read low
[10] = locus YLR039C, strain RIC1, active compounds read low
[11] = locus YLR113W, strain HOG1, active compounds read low
[12] = locus YLR262C, strain YPT6, active compounds read low
[13] = locus YMR307W, strain GAS1, active compounds read low
[14] = locus YNL153C, strain GIM3, active compounds read low
[15] = locus YNL183C, strain NPR1, active compounds read low
[16] = locus YOR061W, strain CKA2, active compounds read low
[17] = locus YOR231W, strain MKK1, active compounds read low
[18] = locus YPL055C, strain LGE1, active compounds read low
[19] = locus YPL241C, strain CIN2, active compounds read low
[20] = locus YPL256C, strain CLN2, active compounds read low

Measured: normalized growth

O=C(Nc1ccccc1)c1ccccc1O
active: locus YBR021W, strain FUR4, active compounds read low 1.18 [resistant] | locus YKR001C, strain vps1, active compounds read low 0.897 | [11] 0.791 | locus YOR184W, strain ser1, active compounds read low 0.861
inactive: [1] 1.01 | locus YCL029C, strain bik1, active compounds read low 0.953 | locus YDL035C, strain GPR1, active compounds read low 0.954 | locus YDL074C, strain BRE1, active compounds read low 0.904 | [2] 0.956 | locus YDL185W, strain tfp1, active compounds read low 0.927 | locus YDL192W, strain arf1, active compounds read low 0.941 | locus YDR101C, strain arx1, active compounds read low 0.953 | locus YDR162C, strain NBP2, active compounds read low 0.963 | locus YDR318W, strain mcm21, active compounds read low 0.981 | locus YDR388W, active compounds read low 0.988 | locus YDR502C, strain sam2, active compounds read low 0.939 | [3] 0.995 | locus YER110C, active compounds read low 0.962 | locus YER155C, strain BEM2, active compounds read low 0.98 | locus YER167W, strain BCK2, active compounds read low 0.982 | locus YGL078C, strain dbp3, active compounds read low 0.943 | locus YGL086W, strain mad1, active compounds read low 0.966 | locus YGL248W, strain PDE1, active compounds read low 0.981 | [4] 0.94 | locus YGR135W, strain pre9, active compounds read low 0.944 | locus YGR229C, strain SMI1, active compounds read low 0.909 | locus YGR252W, strain gcn5, active compounds read low 0.847 | [5] 0.992 and 0.935 | locus YHR079C, strain IRE1 (second series), active compounds read low 0.979 | [6] 0.921 | locus YHR094C, strain hxt1, active compounds read low 0.989 | locus YHR129C, strain ARP1, active compounds read low 0.991 | locus YHR200W, strain rpn10, active compounds read low 0.963 | locus YIL066C, strain RNR3, active compounds read low 0.986 | locus YIL073C, strain SPO22, active compounds read low 0.874 | locus YIL125W, strain kgd1, active compounds read low 0.984 | locus YIR030C, strain dcg1, active compounds read low 0.976 | [7] 0.929 and 0.932 | locus YJL134W, strain LCB3, active compounds read low 0.987 | locus YJL168C, strain set2, active compounds read low 0.992 | locus YJL187C, strain SWE1 (second series), active compounds read low 0.941 | [8] 0.924 | [9] 0.901 | locus YKL009W, strain mrt4, active compounds read low 0.891 | locus YKL068W, active compounds read low 0.964 | locus YKL085W, strain MDH1 (second series), active compounds read low 0.98 | locus YKL085W, strain MDH1, active compounds read low 0.98 | [10] 0.949 | locus YLR058C, strain SHM2, active compounds read low 0.99 | locus YLR102C, strain apc9, active compounds read low 0.976 | [12] 0.945 | locus YLR268W, strain sec22, active compounds read low 0.916 | locus YLR330W, strain CHS5, active compounds read low 0.983 | locus YLR342W, strain FKS1 (second series), active compounds read low 0.968 | locus YLR371W, strain rom2, active compounds read low 0.964 | locus YLR418C, strain cdc73, active compounds read low 0.934 | locus YML016C, strain PPZ1, active compounds read low 1 | locus YML032C, strain rad52, active compounds read low 0.98 | locus YML124C, strain tub3, active compounds read low 0.988 | locus YMR078C, strain ctf18, active compounds read low 0.956 | locus YMR223W, strain ubp8, active compounds read low 0.941 | [13] 0.986 | locus YNL067W, strain RPL9B, active compounds read low 0.9 | [14] 0.94 | [15] 0.885 | locus YNL233W, strain BNI4, active compounds read low 0.945 | locus YNL250W, strain rad50, active compounds read low 0.952 | locus YNL271C, strain bni1, active compounds read low 0.959 | locus YNL298W, strain CLA4, active compounds read low 0.971 | locus YNL307C, strain MCK1, active compounds read low 0.974 | locus YNR052C, strain pop2, active compounds read low 0.978 | locus YOL012C, strain htz1 1.23 | locus YOL147C, strain pex11, active compounds read low 0.987 | [16] 0.997 | locus YOR069W, strain VPS5, active compounds read low 0.995 | locus YOR136W, strain idh2, active compounds read low 0.983 | locus YOR144C, strain elg1, active compounds read low 0.994 | [17] 0.929 | locus YOR316C, strain cot1, active compounds read low 0.989 | [18] 0.921 | [19] 0.994 | [20] 0.901 | locus YPR119W, strain clb2, active compounds read low 0.98 | locus YPR141C, strain kar3, active compounds read low 0.969 | locus YPR163C, strain tif3, active compounds read low 0.982 | locus YPR167C, strain met16, active compounds read low 0.966 | strain wtn01, active compounds read low 0.907

O=C(Nc1ccc(F)c(Cl)c1)c1ccccc1O
active: locus YBL105C, strain PKC1, active compounds read low 0.897 | locus YBR135W, strain CKS1, active compounds read low 0.888 | locus YDL017W, strain CDC7, active compounds read low 0.895 | locus YDL108W, strain KIN28, active compounds read low 0.896 | locus YDL132W, strain cdc53, active compounds read low 0.879 | locus YDR052C, strain DBF4, active compounds read low 0.884 | locus YDR226W, strain ADK1, active compounds read low 0.877 | locus YFL009W, strain cdc4, active compounds read low 0.888 | locus YFR003C, strain YPI1, active compounds read low 0.897 | locus YFR028C, strain CDC14, active compounds read low 0.884 | [5] 0.768 | locus YJR016C, strain ILV3, active compounds read low 0.895 | locus YKL193C, strain SDS22, active compounds read low 0.885 | [11] 0.669 | locus YNL006W, strain LST8, active compounds read low 0.893 | locus YPL209C, strain IPL1, active compounds read low 0.895 | [20] 0.756 | locus YPR025C, strain CCL1, active compounds read low 0.894
inactive: locus YAR019C, strain CDC15, active compounds read low 0.9 | locus YBR136W, strain MEC1, active compounds read low 0.899 | locus YBR160W, strain CDC28, active compounds read low 0.899 | locus YDL028C, strain MPS1, active compounds read low 0.897 | [2] 0.951 | locus YDL214C, strain PRR2, active compounds read low 0.83 | locus YDR054C, strain cdc34, active compounds read low 0.885 | locus YDR477W, strain SNF1, active compounds read low 0.834 | locus YER123W, strain YCK3, active compounds read low 0.76 | locus YER133W, strain GLC7, active compounds read low 0.862 | locus YFL029C, strain CAK1, active compounds read low 0.884 | locus YFR019W, strain FAB1, active compounds read low 0.904 | locus YGR040W, strain KSS1, active compounds read low 0.819 | locus YGR052W, strain FMP48, active compounds read low 0.8 | locus YGR092W, strain DBF2, active compounds read low 0.519 | [6] 0.632 | locus YHR082C, strain KSP1, active compounds read low 0.76 | locus YHR205W, strain SCH9, active compounds read low 0.747 | locus YIL147C, strain SLN1, active compounds read low 0.895 | [7] 0.676 | locus YJL128C, strain PBS2, active compounds read low 0.846 | locus YJL157C, strain FAR1, active compounds read low 0.803 | locus YJR066W, strain TOR1 (second series), active compounds read low 0.882 | [9] 0.745 | locus YKL048C, strain ELM1, active compounds read low 0.893 | locus YKL067W, strain YNK1, active compounds read low 0.825 | locus YKL101W, strain HSL1, active compounds read low 0.807 | locus YKL203C, strain TOR2, active compounds read low 0.863 | locus YLR133W, strain CKI1, active compounds read low 0.762 | locus YLR403W, strain SFP1, active compounds read low 0.743 | locus YML070W, strain DAK1, active compounds read low 0.777 | locus YMR001C, strain CDC5, active compounds read low 0.891 | locus YMR205C, strain PFK2 (second series), active compounds read low 0.769 | locus YMR277W, strain FCP1, active compounds read low 0.9 | locus YNL020C, strain ARK1, active compounds read low 0.745 | locus YNL161W, strain CBK1, active compounds read low 0.904 | [15] 0.759 | locus YNL207W, strain RIO2, active compounds read low 0.893 | locus YNL222W, strain SSU72, active compounds read low 0.906 | locus YNL307C, strain MCK1 (second series), active compounds read low 0.833 | locus YOL078W, strain AVO1, active compounds read low 0.897 | locus YOL136C, strain PFK27, active compounds read low 0.846 | [16] 0.842 | locus YOR119C, strain RIO1, active compounds read low 0.936 | [17] 0.829 | locus YOR329C, strain SCD5, active compounds read low 0.913 | locus YPL031C, strain PHO85, active compounds read low 0.796 | locus YPL153C, strain RAD53, active compounds read low 0.799 | locus YPL204W, strain HRR25, active compounds read low 0.797 | locus YPR106W, strain ISR1, active compounds read low 0.911 | locus YPR111W, strain DBF20, active compounds read low 0.887 | strain NNK1, active compounds read low 0.899 | strain TSCII, active compounds read low 0.892

O=C(Nc1ccccc1)NC1CCCC1
inactive: locus YAL013W, strain DEP1, active compounds read low 1.02 | [1] 0.983 | locus YCL061C, strain MRC1, active compounds read low 1.02 | [2] 0.989 | locus YDL134C, strain PPH21, active compounds read low 1.01 | locus YDR150W, strain NUM1, active compounds read low 0.983 | [3] 0.965 | [4] 1.01 | [5] 1.07 | locus YHR087W, strain rtc3, active compounds read low 0.997 | [8] 1.04 | locus YJR075W, strain HOC1, active compounds read low 0.992 | locus YKL190W, strain CNB1, active compounds read low 0.991 | [10] 1.01 | locus YLR058C, strain SHM2 (second series), active compounds read low 0.997 | locus YLR085C, strain ARP6, active compounds read low 0.991 | [12] 1.05 | locus YML094W, strain GIM5, active compounds read low 0.96 | locus YMR219W, strain ESC1, active compounds read low 0.997 | locus YMR263W, strain SAP30, active compounds read low 1.01 | [13] 1.03 | locus YNL128W, strain TEP1, active compounds read low 0.941 | [14] 1.01 | locus YNL298W, strain CLA4 (second series), active compounds read low 0.985 | locus YNL322C, strain KRE1, active compounds read low 0.996 | locus YNR030W, strain Alg12, active compounds read low 1 | [18] 1.02 | [19] 0.99 | locus YPR135W, strain CTF4, active compounds read low 1.13
